Abeta yeast res = compounds reversing amyloid beta toxicity in yeast | AID 1347071 | yeast expressing A-beta42, growth rescue, OD600, 48 h; response scale: 0% DMSO, 100% iron-clioquinol control | 410,000 tested, 0.063% active | Potency, µM (doses to about 46.1 µM), usual class: activators; note: nearly all actives have a fitted effect of over 55% in size
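Growth rescue measured by 600 nm absorbance after 48 h yeast culture at 30 C with compound. Values normalized between DMSO and an equimolar ferric chloride plus clioquinol control.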
TDP-43 yeast inh = TDP-43 toxicity inhibition in yeast | AID 652104 | TDP-43 expressing yeast growth rescue, BacTiter-Glo, 24 h | Potency, µM (doses to about 46.1 µM), usual class: activators | 410,000 tested, 1.8% active; note: nearly all actives have a fitted effect of over 50% in size
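Luminescence from BacTiter-Glo reports growth of TDP-43-expressing yeast after 24 hr at 30 deg C with compound. Cells were raffinose-pregrown to mid-log, then seeded in galactose medium at OD600=0.02.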
FUS suppressor = suppressors of FUS proteinopathy in yeast; S. cerevisiae FUS-expressing, growth rescue, OD600, 24 h; Potency, µM (top dose mostly 76.6 µM), hits mostly activators; 390,000 tested, 0.24% active; AID 1347120; note: nearly all actives have a fitted effect of over 55% in size
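Toxicity suppression screen in FUS-yeast. Cells induced with 2% galactose, starting OD 0.005, treated 24hr at 30C with compounds at multiple final concentrations; growth by OD600.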
aSyn rescue = alpha-synuclein toxicity inhibition in yeast. Potency, µM (top dose mostly 46.1 µM), most hits filed as activators. Yeast expressing alpha-synuclein, growth rescue, BacTiter-Glo, 24 h. 370,000 tested, 0.14% active. AID 652106; note: nearly all actives have a fitted effect of over 65% in size
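Rescue of yeast growth: cells expressing toxic alpha-synuclein, induced in galactose at OD600 0.02, incubated with compound 24 h at 30 C. ATP luminescence quantified growth; inhibitors of toxicity appear as activators.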
Large screens that a line does not name were inactive. Hits are enriched below; roughly 2.1% of the tested compounds scored in any of these assays. Calls come from the whole dose curve; as a rule, active = well fitted curve in the direction sought with a large enough effect; inconclusive = small, poorly fitted or top-dose-only effect, or another doubt; inactive = no such curve, though single readings can be large; an effect the other way counts as inactive or inconclusive.

CCCNC(=O)N(C)C[C@@H]1Oc2cc(C#C[C@H](C)O)ccc2S(=O)(=O)N([C@H](C)CO)C[C@H]1C	aSyn rescue 5µM
O=C(c1ccccc1)c1c[nH]c(C(=O)C(Cl)(Cl)Cl)c1	none
O=C(NCCc1csc(-c2ccc(Cl)cc2)n1)c1cccs1	TDP-43 yeast inh 18µM (no result: aSyn rescue)
O=C(CCCN1C(=O)c2ccccc2C1=O)NCCc1ccc(OC(F)F)cc1	Abeta yeast res inconclusive, TDP-43 yeast inh 12.6µM
CCCn1c2ccccc2c2cc(C(=O)O)ccc21	TDP-43 yeast inh 6.3µM
CC(C)c1ccc2oc(=O)cc(CN3CCN(c4ccc(F)cc4)CC3)c2c1	TDP-43 yeast inh 14.1µM
Nc1c(Cl)ncnc1N/N=C/c1ccc2ccccc2n1	TDP-43 yeast inh inconclusive, aSyn rescue 6.3µM
COc1cccc(-c2nc(NC(C)C)c3ccccc3n2)c1O	TDP-43 yeast inh 20µM
CCn1c(COc2ccc(C)cc2)nc2ccccc21	TDP-43 yeast inh 11.2µM
CC(C)(C)c1ccc(CC(=O)N2CCC2(C)C(=O)Nc2cnc3ccccc3c2)cc1 (stereo not drawn)	TDP-43 yeast inh 18µM, FUS suppressor inconclusive, aSyn rescue inconclusive
O=C(C1CCC1)N1CCN(c2ccc(C(F)(F)F)cc2[N+](=O)[O-])CC1	none (no result: FUS suppressor)
Cc1cccc(-n2ccnc2SCC(=O)Nc2nccs2)c1	none
O=C(COCc1cc(-c2cccs2)on1)NCc1ccc(F)cc1	TDP-43 yeast inh inconclusive (no result: aSyn rescue)
CC1CCc2nc(NC(=O)CN3CCN(c4ccc(F)cc4)CC3)sc2C1 (stereo not drawn)	TDP-43 yeast inh 16µM, FUS suppressor inconclusive
O=C(O)CN1C(=O)/C(=C\c2cccc(OCc3ccccc3F)c2)SC1=S	Abeta yeast res 8.9µM
Cc1cc(C)cc(NC(=O)CSc2nnc(COc3ccccc3Cl)o2)c1	TDP-43 yeast inh inconclusive (no result: aSyn rescue)
CC(=O)c1ccc(NC(=O)CC2Oc3ccc(C)cc3NC2=O)cc1 (stereo not drawn)	none (no result: aSyn rescue)
C[C@@H]1CC2[C@@H]3CC[C@H]4CC(=O)CC[C@]4(C)C3=CC[C@]2(C)[C@@]1(O)C(=O)CO (stereo partly drawn)	TDP-43 yeast inh 10µM
Cc1cccc(NC(=O)c2ccc([N+](=O)[O-])s2)c1C	Abeta yeast res inconclusive, TDP-43 yeast inh 11.2µM
O=C(c1ccc(F)cc1)N1CCN(S(=O)(=O)c2ccc3c(c2)OCCO3)CC1	none
COC(=O)CC1Oc2ccc(F)cc2-n2cc(-c3ccc(C)cc3)nc21 (stereo not drawn)	none (no result: aSyn rescue)
COc1ccc([C@H]2CC(=O)C=C(c3ccccc3)C2)cc1	Abeta yeast res inconclusive, TDP-43 yeast inh 17.8µM
COc1ccc(C2=CC(=O)C[C@H](c3ccc(OC)cc3)C2)cc1	TDP-43 yeast inh 14.1µM, FUS suppressor inconclusive
CC(=O)N1CCN(C2=NC(=O)C(=C3CCCCC3)S2)CC1	none
Cc1nc2c(OCc3cc(Cl)cc(Cl)c3)cccn2c1N(C)C(=O)CCC1CCCC1	TDP-43 yeast inh 35.5µM, FUS suppressor inconclusive
CC(C)c1ccc(NC(=O)c2cc3c([nH]c2=O)CC(C)(C)CC3=O)cc1	none (no result: Abeta yeast res, TDP-43 yeast inh, FUS suppressor)
Cc1nn(-c2ccccc2)c2nc(C3CC3)cc(C(=O)Nc3ccccc3F)c12	none (no result: aSyn rescue)
Cc1ccc(C2CC(c3ccc(Cl)cc3)=NNC2=O)cc1 (stereo not drawn)	TDP-43 yeast inh 22µM
O=C(/C=C/c1ccc(F)cc1)NC(=S)NNC(=O)c1cnccn1	TDP-43 yeast inh inconclusive
Cc1nc(CS(=O)(=O)c2ccc(Cl)cc2)cc(Sc2ccccc2Cl)n1	TDP-43 yeast inh 35.5µM
Cc1noc(/C=C/c2nn(C)cc2Cl)c1[N+](=O)[O-]	TDP-43 yeast inh 13µM
Cc1snc(SCC(=O)c2ccc(F)cc2)c1C#N	TDP-43 yeast inh inconclusive
O=C(CSC1=NCCS1)Nc1ccc(S(=O)(=O)N2CCCCCC2)cc1	none
O=C(Nc1cccc(NC(=O)c2ccccc2)n1)c1ccccc1	TDP-43 yeast inh 11µM
Cc1ccc(-c2nn3c(=O)cc(CN4CCN(C(=O)c5ccc(C(C)(C)C)cc5)CC4)nc3s2)cc1	none (no result: aSyn rescue)
O=C(NCCc1ccc(Cl)cc1)c1ccc(CSCc2ccccc2Cl)o1	Abeta yeast res inconclusive (no result: aSyn rescue)
CCOC(=O)N/N=C/c1ccc(C)o1	none
CCc1cccc(NC(=O)Cn2c(-c3ccc(F)cc3)cc(C(C)=O)c2C)c1	FUS suppressor inconclusive (no result: aSyn rescue)
COc1ccc(NCC(O)COc2ccc(C(C)(C)C)cc2)cc1 (stereo not drawn)	Abeta yeast res inconclusive, TDP-43 yeast inh 16µM
CCc1ccccc1NC(=O)CSc1nnc2ccc3ccccc3n12	TDP-43 yeast inh inconclusive (no result: aSyn rescue)
CC(NC(=O)Cn1c(=O)oc2cc(S(=O)(=O)NCc3ccccc3)ccc21)c1ccccc1 (stereo not drawn)	none (no result: aSyn rescue)
O=C(O/N=C(\c1ccccc1)c1ccccn1)c1ccc(Cl)c(Cl)c1	Abeta yeast res inconclusive
O=C(NC12CC3CC(CC(C3)C1)C2)c1ccc([N+](=O)[O-])o1	TDP-43 yeast inh 20µM
CCOc1ccccc1NC(=O)CSc1nccn1-c1cccc(C)c1	TDP-43 yeast inh 18µM
CCc1ccccc1Oc1nc(NC(C)C)nc2ccsc12	TDP-43 yeast inh 20µM
O=S(=O)(c1cccc2nsnc12)N1CCN(c2ccc(F)cc2)CC1	none
Cc1nc(Cl)sc1C(=O)Nc1cccc(C(F)(F)F)c1	none
O=C(CSc1nnc(-c2cccnc2)n1-c1ccc(Cl)cc1)Nc1cccc2ccccc12	none (no result: Abeta yeast res, TDP-43 yeast inh, aSyn rescue)
CCCCS(=O)(=O)c1oc(-c2cccs2)nc1S(=O)(=O)c1ccc(F)cc1	TDP-43 yeast inh 22µM (no result: aSyn rescue)
Cc1cc(C)c(C)c(S(=O)(=O)ON2C(=O)c3ccccc3C2=O)c1C	TDP-43 yeast inh 5.6µM (no result: FUS suppressor)
COc1ccc2c(c1)c(=O)oc1cc(OCC(=O)N3CCC(C)CC3)ccc12	TDP-43 yeast inh inconclusive
NS(=O)(=O)c1ccc(CCNC(=O)C2COc3ccccc3C2)cc1 (stereo not drawn)	none (no result: aSyn rescue)
O=C(OCn1nnc2ccccc2c1=O)c1ccc(S(=O)(=O)N2CCOCC2)cc1	none
Oc1cccc2c(NC(=S)Nc3ccc(SC(F)F)cc3)cccc12	TDP-43 yeast inh 11µM
N=C1SCC(=O)N1c1ncc(Cc2cccc(Cl)c2)s1	TDP-43 yeast inh 8.91µM
COc1ccc(C(=O)/C=C2/C(=O)Nc3ccccc32)cc1OC	FUS suppressor inconclusive
CCOc1ccc(CNC(=O)CS(=O)(=O)c2cccc3nsnc23)cc1	none
Nc1ccc2c(c1)-c1ccccc1S(=O)(=O)N2	FUS suppressor 28µM
O=C1CC(c2cccc([N+](=O)[O-])c2)c2c(ccc3ccccc23)N1 (stereo not drawn)	none
Clc1ccccc1C1CC(c2ccccc2)=Nc2ccccc2N1 (stereo not drawn)	TDP-43 yeast inh inconclusive
COc1ccc([C@H]2CC(=O)C=C(c3ccc(SC)cc3)C2)cc1	none
O=C(NC[C@H]1CCCO1)c1cccc2c1C(=O)c1ccc(-c3ccc(F)cc3OCc3ccccc3)cc1S2(=O)=O	FUS suppressor 22µM, aSyn rescue inconclusive
Cc1ccccc1CNC(=O)C1CCC(CNS(=O)(=O)c2cccc3cccnc23)CC1 (stereo not drawn)	none (no result: Abeta yeast res, TDP-43 yeast inh, aSyn rescue)
